“And” between values parts separate entries of the source, which are not always exact repeats. Identical values can stand only once. Inconclusive results are not listed. The source made the active and inactive calls. Calls come from the whole dose curve; as a rule, active = well fitted cell-killing curve with a large enough effect; inconclusive = small, poorly fitted or top-dose-only effect, or effect the other way; inactive = no such curve, though single readings can be large or run the other way.
Assay: Viability qHTS for spleen associated tyrosine kinase inhibitor (SYKi) drug resistant MV4-11 cells (AID 1963824); note: nearly all actives have a fitted effect of over 35% in size
Conditions: SYKi-resistant MV4-11 viability, CellTiter-Glo, 72 h; series mostly up to 45 µM; viability, % of control: at the top concentration
Excerpt: Department of Medicine, Hematology/Oncology
University Hospital Frankfurt, Germany.
Trials have shown promising clinical activity of the selective SYK inhibitor entospletinib in patients with high expressing HOXA9/MEIS1 acute leukemias. As the development of resistance mechanisms is a common problem in the use of targeted drugs, we performed a chemical library screen to identify drug sensitivities in SYK inhibitor resistant AML cells. […] Glucocorticoids are potent immunosuppressants which work in part by inhibiting the transcription of cytokine genes.
Described herein is a viability screen to look for activity in the SYK inhibitor drug resistant cell line against four NCATS compound libraries (MIPE 5.0, NPC, NPACT, and Kinase) totaling 11372 compounds. Active hits were reacquired for confirmation and further secondary assay testing.
SEQUENCE No. (e.g., 1, 2, 3, etc.); […] (e.g., Cells, Incubation, Reagent, etc.); VALUE; DESCRIPTION.
1; Media; 2uL; white, solid-bottom Corning assay plate.
2; Compounds; 23nL; Echo acoustic dispenser.
3; Cell; 5uL; 500 cells per well.
4: Incubation; 72hr; 37 C, 5% CO2, 95% humidity.
5; Reagent; 3uL; CellTiter-Glo reagent (Promega).
6; Incubation; 10min; room temperature.
7; Detection; Luminescence; ViewLux plate reader (PerkinElmer).
NOTES (numbers refer to Sequence numbers above
1. Quantitative high-throughput screening (qHTS) of small molecule compounds was conducted on drug resistant SYKi MV4-11 cell line.
2. Twenty-three nanoliter of small molecule compounds were added to each assay plates using the Echo acoustic dispenser (Beckman Coulter).
3. Cells were seeded into the assay plates at a final density of 500 cells in 5uL of media per well using the Multidrop Combi dispenser.
4. Plates were covered with stainless steel gasketed lids and incubated for 72 hours at standard cell culture conditions.
5. Viability was assessed by adding 3uL of CellTiter-Glo detection reagent (Promega).
6. Plates were covered with gasket lids and incubated for 10 minutes at room temperature.
7. Luminescence was measured on a ViewLux plate reader (PerkinElmer).
Potency is the fitted concentration of half-maximal effect.

SMILES | Potency | viability, % of control
CS(=O)(=O)CCNCc1ccc(-c2ccc3ncnc(Nc4ccc(OCc5cccc(F)c5)c(Cl)c4)c3c2)o1 | 16.8 µM (active) and 8.2 µM (active) and 11.8 µM (active) | –
CN1CC[C@@H](c2c(O)cc(O)c3c(=O)cc(-c4ccccc4Cl)oc23)[C@@H](O)C1 | 296 nM (active) | –
CNc1cccc(CCOc2ccc3c(c2)CN(CC(F)(F)F)C(=O)[C@H](CC(=O)O)C3)n1 | – | 54.7% (inactive)
COc1ccc(-c2cnc(-c3cccc4c3-c3ccccc3C4=O)o2)cc1 | 70.9 nM (active) | –
CO[C@@H](C)Cn1c(=O)n(C)c2cnc3ccc(-c4cncc(C(C)(C)O)c4)cc3c21 | 332 nM (active) | –
C=C1C[C@]23C[C@H]1CC[C@H]2[C@]1(C)CCC[C@@]2(CO)C(=O)O[C@H]([C@H]21)[C@@H]3O | – | 81.3% (inactive)
Cc1cc(Nc2ncc3c(n2)N(C)C(=O)N(c2cc(NC(=O)c4cccc(C(F)(F)F)c4)ccc2C)C3)n(C)n1 | 29.5 nM (active) | –
CCc1c2c(nc3ccc(OC(=O)N4CCC(N5CCCCC5)CC4)cc13)-c1cc3c(c(=O)n1C2)COC(=O)[C@]3(O)CC | 2.66 µM (active) and 296 nM (active) | –
CC(=O)NC(=O)c1ccccc1O | – | 96.1% (inactive)
COc1ccc2c3c1O[C@H]1C[C@@H](O)C=C[C@@]31CCN(C)C2 | – | 85% (inactive)
COc1ccccc1N1CCN(CC[C@@](C)(C(=O)C2CCCCC2)c2ccccc2)CC1 | 14600 nM (active) | –
O=C(OCc1ccccc1)c1ccccc1 | – | 82.1% (inactive)
O=c1cc(O)c(Cl)c[nH]1 | – | 98.1% (inactive)
COc1cc([C@@H]2c3cc4c(cc3[C@H](O)[C@H]3COC(=O)[C@H]23)OCO4)cc(OC)c1OC | 37.6 nM (active) and 37.2 nM (active) | –
CC(=O)OCC[N+](C)(C)C | – | 83% (inactive)
O=C(O)COCCN1CCN(C(c2ccccc2)c2ccc(Cl)cc2)CC1 (stereo not given) | – | 91.3% (inactive)
[2H]C([2H])(Nc1nc(-c2ccccc2C([2H])(C([2H])([2H])[2H])C([2H])([2H])[2H])ncc1C)c1ccc(-n2ccnn2)cc1 | 11800 nM (active) | –
Cc1cc(Nc2ncc3cc(-c4c(Cl)cccc4Cl)c(=O)n(C)c3n2)ccc1F | 517 nM (active) | –
CC(CC(C)O[C@@H]1O[C@H](CO)[C@@H](O)[C@H](O)[C@H]1O)OC(=O)/C=C/c1ccc(O)cc1 (stereo not given in full) | – | 87.1% [at 17.3 µM] (inactive)
COC1=CC(=O)CC(C)C12Oc1cc(OC)cc(O)c1C2=O (stereo not given) | – | 86.5% (inactive)

SMILES | Potency | viability, % of control
O=C1c2ccccc2-[n+]2ccc3c([nH]c4ccccc43)c21 | 651 nM (active) | –
C=C1[C@H](OC(=O)/C=C(\C)CC)C[C@@H](C(C)C)[C@@H]2[C@H]([C@@H](C)OC(C)=O)C(=O)C[C@@H]12 | 13200 nM (active) | –
CCN(CC)CCNC(C(=O)OCCC(C)C)c1ccccc1 (stereo not given) | – | 90.8% (inactive)
O=C(O)[C@H](O)[C@@H](O)[C@H](O[C@@H]1O[C@H](CO)[C@H](O)[C@H](O)[C@H]1O)[C@H](O)CO | – | 93.8% (inactive)
C[C@@H]1O[C@@H](OC(=O)Cc2ccccc2)[C@H](O)[C@H](O)[C@H]1O | – | 90.4% (inactive)
CC1=C[C@@H]2[C@@H]([C@@H](O)C[C@@]3(C)[C@H]2C[C@@H](C)[C@]3(O)C(=O)CO)[C@@]2(C)Cc3cnn(-c4ccccc4)c3C=C12 | 1030 nM (active) | –
CC1CCC2C(C)(C)C(O)CCC2(C)C12Cc1c(O)cc3c(c1O2)CN(C(CCCN=C(N)N)C(=O)O)C3=O (stereo not given) | 5630 nM (active) | –
O=C(O)[C@H]1Cc2ccccc2CN1 | – | 101% [at 4.97 µM] (inactive)
COc1cc(C(CO)CO[C@@H]2O[C@H](CO)[C@@H](O)[C@H](O)[C@H]2O)ccc1O (stereo not given in full) | – | 94.7% (inactive)
CC(C)(C)NC[C@H](O)COc1nsnc1N1CCOCC1 | – | 66.1% (inactive)
COc1ccc(C(=O)Nc2ncc(-c3ccc(C(=O)O)cc3)s2)cc1 | 461 nM (active) | –
COc1cc2c(cc1OC)[C@@H]1[C@H](O)[C@@H](OC)C=C3CCN(C2)[C@H]31 | 1800 nM (active) | –
CCOc1ccccc1C(N)=O | 9440 nM (active) | –
CNC(=O)c1cc(Oc2ccc(NC(=O)Nc3ccc(Cl)c(C(F)(F)F)c3)c(F)c2)ccn1 | 291 nM (active) and 590 nM (active) | –
COc1cc(Nc2nc3c(s2)CCCC3c2ccccc2)ccc1-n1cnc(C)c1 (stereo not given) | – | 109% [at 9.25 µM] (inactive)
CC1=C(CO)C2(C)CCCC(C)(C)C2C(O)C1O (stereo not given) | – | 78.5% (inactive)
O=C(/C=C/c1cccnc1)NCCCCC1CCN(C(=O)c2ccccc2)CC1 | 5.3 nM (active) | –
CC1=C(C)C(=O)OC(C(C)C2C(O)CC3C4C5OC5C5(O)CC(OC6OC(CO)C(OC7OC(C)C(O)C(O)C7O)C(O)C6O)CC(O)C5(C)C4CCC32C)C1 (stereo not given) | – | 80.7% [at 17.3 µM] (inactive)
COc1cc2nc(N3CCC(N4CCCCC4)CC3)nc(NC3CCCCCC3)c2cc1OC | 1030 nM (active) | –
CON(C)C(=O)N1N=C(c2cc(F)ccc2F)S[C@@]1(CCCN)c1ccccc1 | 10.3 nM (active) and 3.3 nM (active) | –

Reference: PubChem BioAssay (NCATS)
